Measured values published in PubChem BioAssay.

How the values were obtained:
[1] = tested on: Human papillomavirus type 1a protein E7 (residues 44-93); assay: HPV1a E7 fragment binders on microarrays, primary screen, biochemical, small-molecule microarray, residues 44-93, 635 nm fluorescence (AID 1108); details: small-molecule microarray binding, fluorescence 635 nm; higher = more signal;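 further: E7 fragment applied at 1 µg/mL in TBST for 1 h at 4 C; score combines spot fluorescence with its signal to noise ratio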
[2] = modulators of HCV replicon luciferase signal, primary screen, HCV replication inhibitor project, Huh7 cells, luciferase reporter (AID 1109); details: 48 h, higher = more signal;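 further: huh7 hepatoma cells harbouring a luciferase neomycin HCV replicon reporter; luciferase luminescence as measure of HCV replicon replication; test concentration not given here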
[3] = target: Left-right determination factor 2 (Homo sapiens) (UniProt O00292); assay: LEFTY2 binders on small-molecule microarrays, primary screen, biochemical, small-molecule microarray, 635 nm fluorescence scan (AID 1110); details: LEFTY2 binding, higher = more signal
[4] = target: Calmodulin-1 (Homo sapiens) (UniProt P0DP23); assay: CALM1 binders on microarrays, EGTA buffer, profiling panel, biochemical, small-molecule microarray, Cy5-labelled CALM1 (AID 1111); details: Cy5-CALM1 binding fluorescence, higher = more signal;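 further: labelled calmodulin applied in Tris saline Tween buffer holding calcium plus EGTA and DTT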
[5] = target: Calmodulin-1 (Homo sapiens) (UniProt P0DP23); assay: calcium-bound CALM1 binders on microarrays, profiling panel, artefact control for SMM control-protein annotation, biochemical, small-molecule microarray, Cy5-labelled CALM1, plus calcium (AID 1112); details: Cy5-CALM1 binding fluorescence, higher = more signal;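 further: score merges spot fluorescence with signal to noise from triplicate slides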
[6] = small-molecule microarray binders of probe aWnt5a, primary screen, biochemical, biotinylated probe, 635/667 nm fluorescence (AID 1113); details: higher = more signal;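 further: score merges 667 nm fluorescence intensity with signal-to-noise per printed feature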
[7] = small-molecule microarray binders of probe aShh, primary screen, biochemical, biotinylated probe, 635/667 nm fluorescence (AID 1114); details: higher = more signal;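 further: probe is biotin-labelled aShh protein from a stem cell growth factor screen; measures binding of labelled protein to compounds printed on the slide; score merges feature fluorescence at 667 nm with signal-to-noise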
[8] = small-molecule microarray binders of probe aNog, primary screen, biochemical, biotinylated probe, 635/667 nm fluorescence (AID 1115); details: higher = more signal;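 further: probe is biotinylated aNog protein used at 0.15 µg/mL for 1 h at 4 C; z-score combines 667 nm fluorescence of each spot with its signal to noise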
[9] = target: Torsin-1A-interacting protein 1 (Homo sapiens) (UniProt Q5JTV8); assay: LAP1 binders from COS7 cell lysate, primary screen, small-molecule microarray, 635/667 nm fluorescence (AID 1116); details: COS7-hLAP1 lysate binding, 635 nm fluorescence, higher = more signal
[10] = target: Alpha-bungarotoxin (Bungarus multicinctus) (UniProt P60615); assay: alpha-bungarotoxin binders on microarray, profiling panel, artefact control for SMM control protein annotation, biochemical, small-molecule microarray, Alexa647 label, 635/667 nm fluorescence (AID 1117); details: alpha-BTX-A647 binding fluorescence, higher = more signal
Alpha-bungarotoxin (Bungarus multicinctus), sequence (P60615 whole entry, looked up): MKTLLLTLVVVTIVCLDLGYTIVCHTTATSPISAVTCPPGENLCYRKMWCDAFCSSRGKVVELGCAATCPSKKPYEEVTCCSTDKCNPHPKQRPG

Torsin-1A-interacting protein 1 (Homo sapiens), sequence (Q5JTV8 whole entry, looked up): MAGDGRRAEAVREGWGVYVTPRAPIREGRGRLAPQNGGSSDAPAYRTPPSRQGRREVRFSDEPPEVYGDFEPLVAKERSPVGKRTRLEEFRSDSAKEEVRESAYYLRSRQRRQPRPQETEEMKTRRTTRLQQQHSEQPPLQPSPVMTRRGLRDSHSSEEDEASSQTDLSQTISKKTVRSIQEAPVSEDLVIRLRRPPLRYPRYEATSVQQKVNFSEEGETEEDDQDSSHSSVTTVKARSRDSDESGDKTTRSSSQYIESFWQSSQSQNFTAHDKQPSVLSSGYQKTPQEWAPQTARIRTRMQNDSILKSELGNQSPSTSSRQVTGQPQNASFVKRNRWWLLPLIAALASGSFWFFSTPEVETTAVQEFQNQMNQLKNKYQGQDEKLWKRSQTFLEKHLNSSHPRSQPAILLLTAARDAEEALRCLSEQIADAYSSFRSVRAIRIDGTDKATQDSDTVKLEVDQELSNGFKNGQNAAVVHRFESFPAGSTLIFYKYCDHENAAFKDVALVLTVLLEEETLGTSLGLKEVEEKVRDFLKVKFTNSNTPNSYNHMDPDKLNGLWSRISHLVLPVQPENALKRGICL
Left-right determination factor 2 (Homo sapiens), sequence (O00292 whole entry, looked up): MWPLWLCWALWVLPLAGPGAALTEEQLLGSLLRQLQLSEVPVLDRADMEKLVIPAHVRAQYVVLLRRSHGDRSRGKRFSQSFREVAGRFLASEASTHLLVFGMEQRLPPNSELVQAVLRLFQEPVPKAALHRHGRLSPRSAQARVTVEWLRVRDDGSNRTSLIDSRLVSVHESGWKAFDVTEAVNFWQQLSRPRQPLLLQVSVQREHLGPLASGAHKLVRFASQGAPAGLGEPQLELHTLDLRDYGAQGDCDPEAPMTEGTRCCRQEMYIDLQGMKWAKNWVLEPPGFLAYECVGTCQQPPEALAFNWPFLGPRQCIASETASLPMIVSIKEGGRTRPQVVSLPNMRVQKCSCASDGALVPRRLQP

SMILES | composite z-score [1] | z-score [2] | composite z-score [3] | composite z-score [4] | composite z-score [5] | composite z-score [6] | composite z-score [7] | composite z-score [8] | composite z-score [9] | composite z-score [10]
C=C(COC)/C(=C/C[C@@H](OC(C)=O)c1cccc(OCCO)c1)c1cc(C(=O)OC)ccc1OC | -0.307 | -0.72 | -0.357 | -0.39 | -0.0115 | -0.091 | -0.0289 | 0.717 | 0.505 | -1.07
CCN1C(C)=C(C(=O)OC)[C@@H](c2ccccc2)N2C(=O)[C@](O)(C(=O)OC)[C@@H](c3ccccc3)C(C(C)=O)=C12 | -0.0269 | -0.279 | 0.784 | -0.693 | -0.0342 | -0.0125 | -0.262 | 0.19 | 0.0025 | -0.576
O=C1C2C=CC(C(O)c3ccccc3)N(n3cnnc3)C2C(=O)N1Cc1ccccc1 (stereo not given) | -0.447 | 0.573 | -0.237 | 0.206 | -0.372 | 0.0357 | -0.0594 | 0.319 | 0.327 | 0.449
CCC#CCN(Cc1ccccc1Br)[C@H](/C=C/c1ccccc1)[C@@H](O)Cc1ccccc1 | -0.0687 | -2.58 | -0.635 | -0.481 | 0.402 | -0.152 | -0.138 | -0.326 | -0.613 | -0.0441
O=[N+]([O-])c1ccc(C[n+]2ccc3ccc(O)cc3c2)o1 | -0.0611 | -0.95 | -0.0338 | 1.01 | 0.287 | -0.0435 | 0.673 | -0.206 | -0.314 | 2.53
COCCOC(=O)N1C(=O)[C@@]2(c3cc(C#CC4=CCCCC4)ccc31)[C@H](C(=O)NC[C@H](O)c1ccccc1)[C@H]1C(=O)O[C@H](c3ccccc3)[C@H](c3ccccc3)N1[C@@H]2c1ccc(OCCO)cc1 | 1.41 | -2.08 | 0.537 | 0.774 | -0.206 | 0.0115 | -0.279 | 0.165 | 1 | 1.28
CO[C@H]1COC(=O)CC=C[C@@H](C)COC(=O)[C@@H](C)NC(=O)CC=C[C@@H]1C | -0.291 | 0.325 | 1.6 | -3.42 | -3.57 | -0.307 | 0.238 | -0.139 | -0.229 | -0.706
O=C1OCC=C[C@H]2OC34C=CCN(Cc5ccccc5)C(=O)[C@H]3N(CCO)C(=O)[C@@H]4[C@@H]12 (stereo not given in full) | 0.257 | -0.877 | -0.864 | -0.289 | 0.822 | -0.144 | -0.134 | -0.182 | -0.459 | -0.38
CCOC(=O)C[C@H]1[C@H](OC(=O)Cc2ccc3c(c2)OCO3)[C@@H](NC(=O)c2ccc3ccccc3c2)c2cc(OCCCO)ccc2N1C(=O)Cc1ccc(OC)cc1 | 1.01 | -1.74 | 0.296 | 1.19 | 0.139 | -0.159 | -0.367 | -0.568 | 0.941 | 0.454
C[C@@H]1CC[C@H]2C(=O)N3CCC[C@H]3C(=O)N2[C@H]1c1ccc(Br)cc1 | 0.175 | 0.673 | 0.267 | -0.243 | -0.558 | -0.212 | -0.0769 | -0.307 | 0.324 | -0.179
NC(=O)NCC#Cc1ccc2c(c1)[C@]1(C(=O)N2)[C@H](c2ccccc2OCCO)N2[C@H](c3ccccc3)[C@H](c3ccccc3)OC(=O)[C@H]2[C@@H]1C(=O)N1CCN(c2ncccn2)CC1 | 1.4 | -0.729 | 0.235 | 0.427 | 0.263 | -0.124 | 0.399 | -0.582 | 1.04 | 0.959
[N-]=[N+]=NCc1ccccc1C[C@@]1(C(=O)O)N=C(c2ccc(OCCCO)cc2)O[C@@H]1c1ccccc1N=[N+]=[N-] | 1.42 | -1.25 | 0.101 | -0.281 | -0.222 | -0.0236 | -0.138 | -0.316 | 0.938 | 0.552
C[N+](C)(C)CCCCNC(=O)[C@@H]1C[C@@H]2C(=O)N3CCC[C@H]3C(=O)N2[C@@H]1c1cccc(OCCO)c1 | -0.745 | 0.0741 | 1.14 | -0.794 | 0.658 | -0.162 | -0.0626 | -0.0645 | 1.62 | 1.16
Cc1ccc(N2C(=O)c3ccccc3[C@](C)(C(=O)O)[C@@H]2c2ccc(CO)cc2)nc1 | -2.5 | 0.0767 | -1.64 | 0.202 | 0.823 | -0.304 | 0.608 | -0.459 | -0.415 | -0.666
CCCN1C(=O)[C@@]2(CCS(=O)(=O)c3ccccc3)N=C(c3ccc(OCCCO)cc3)O[C@H]2c2ccccc21 | 1.45 | -2.08 | 0.224 | 0.248 | -0.598 | -0.0721 | -0.0234 | -0.269 | 0.307 | 1.01
O=C1C[C@@](C(=O)NCCN2CCOCC2)(c2ccc([N+](=O)[O-])cc2)[C@@H](c2ccc(CO)cc2)N1C1CCCCC1 | 1.39 | -0.867 | 1.06 | 0.502 | -0.142 | 0.0621 | 0.171 | 0.924 | 1.6 | 0.571
COC(=O)c1c(CC[C@@H](CO)NC(=O)N[C@H](Cn2cc(-c3cncn3C)nn2)C(C)C)oc(C(C)=O)c1C(=O)OC | 0.873 | 0.0688 | 0.332 | -0.055 | -0.333 | -0.1 | -0.2 | 0.0668 | 0.542 | -0.115
